Inconclusive results are not listed. Entries that show only a call come without a potency. Calls of active or inactive are those of the source. Unless noted, the call rests on the fitted dose curve; in most records, active means well fitted curve in the direction sought with a large enough effect; inconclusive means small, poorly fitted or top-dose-only effect, or another doubt; inactive means no such curve, though single readings can be large; an effect the other way counts as inactive or inconclusive.

Consider 15 molecules from PubChem BioAssay (NCATS).

In experiment [1] the target is ATP-dependent 6-phosphofructokinase (Trypanosoma brucei brucei) (UniProt O15648). In words: qHTS Assay to Find Inhibitors of T. brucei phosphofructokinase: hit validation (AID 492961).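 Further: luminescence reports ADP formed as PFK phosphorylates fructose-6-phosphate with ATP; series mostly up to about 51 µM.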 The procedure, abridged: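 ADP-Glo luminescence read-out of ADP formed by 1.25 nM PFK from 0.1 mM ATP and 0.5 mM F6P (TEA pH 8.0, 45 min, RT). Compounds titrated; activity normalized to no-enzyme and full-enzyme controls.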
Chain of ATP-dependent 6-phosphofructokinase (Trypanosoma brucei brucei) (O15648 whole entry, looked up): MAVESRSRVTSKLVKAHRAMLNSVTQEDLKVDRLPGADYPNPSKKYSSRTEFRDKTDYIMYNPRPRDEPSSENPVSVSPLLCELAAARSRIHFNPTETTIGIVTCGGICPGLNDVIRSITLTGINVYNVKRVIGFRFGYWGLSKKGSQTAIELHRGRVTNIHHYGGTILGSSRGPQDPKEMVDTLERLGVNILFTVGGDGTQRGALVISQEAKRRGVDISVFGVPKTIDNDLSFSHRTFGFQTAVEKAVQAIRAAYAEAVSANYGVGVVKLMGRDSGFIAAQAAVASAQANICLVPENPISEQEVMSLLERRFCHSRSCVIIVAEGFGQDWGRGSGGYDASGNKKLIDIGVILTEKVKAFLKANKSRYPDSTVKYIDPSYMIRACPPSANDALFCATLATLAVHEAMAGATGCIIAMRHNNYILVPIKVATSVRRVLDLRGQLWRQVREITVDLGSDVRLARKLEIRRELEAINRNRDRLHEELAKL
Background: Quantitative high-throughput screening tests each substance at several concentrations.

The target in experiment [2] is Ubiquitin carboxyl-terminal hydrolase 1 (Homo sapiens) (UniProt O94782). In words: Inhibitors of USP1/UAF1: Pilot qHTS (AID 504865).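 Further: rhodamine fluorescence freed from ubiquitin-rhodamine substrate followed over time; top concentration of the series differs between compounds; nearly all actives have a fitted effect of over 35% in size.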 In a few lines: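 USP1/UAF1 complex (1nM) preincubated with compound 15 min at room temperature, then Ub-Rho substrate (150nM final) added. Fluorescence read kinetically at 480/540 nm, 6 reads every 60 seconds. Buffer: 50mM HEPES pH 7.8, 0.5mM EDTA, 0.1 mg/ml BSA, 1mM TCEP, 0.01% Tween-20.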
Chain of Ubiquitin carboxyl-terminal hydrolase 1 (Homo sapiens) (O94782 whole entry, looked up): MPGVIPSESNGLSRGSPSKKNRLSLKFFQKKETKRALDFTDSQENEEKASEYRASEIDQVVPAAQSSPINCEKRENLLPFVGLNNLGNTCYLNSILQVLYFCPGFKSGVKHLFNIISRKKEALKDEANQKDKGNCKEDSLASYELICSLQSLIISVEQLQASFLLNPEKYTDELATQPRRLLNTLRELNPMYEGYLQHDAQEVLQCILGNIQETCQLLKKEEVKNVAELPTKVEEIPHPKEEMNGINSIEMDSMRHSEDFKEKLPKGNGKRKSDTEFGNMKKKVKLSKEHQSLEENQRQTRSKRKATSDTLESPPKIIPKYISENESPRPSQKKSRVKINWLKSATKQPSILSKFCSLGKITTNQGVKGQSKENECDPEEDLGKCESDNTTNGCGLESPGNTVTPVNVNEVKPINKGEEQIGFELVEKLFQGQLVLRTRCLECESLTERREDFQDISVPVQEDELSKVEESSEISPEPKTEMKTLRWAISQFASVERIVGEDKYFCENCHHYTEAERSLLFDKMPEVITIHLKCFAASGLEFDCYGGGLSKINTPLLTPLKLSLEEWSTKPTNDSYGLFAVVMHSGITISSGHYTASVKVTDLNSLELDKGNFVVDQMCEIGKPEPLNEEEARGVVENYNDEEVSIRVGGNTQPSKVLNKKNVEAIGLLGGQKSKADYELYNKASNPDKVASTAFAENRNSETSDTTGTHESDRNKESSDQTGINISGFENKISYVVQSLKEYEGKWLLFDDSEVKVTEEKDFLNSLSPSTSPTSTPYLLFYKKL

Experiment [3] addresses Methanococcus maripaludis chaperonin (MmCpn) (UniProt Q6LX38). Nature of the experiment: High-Throughput Screening for Modulators of Cytosolic Chaperonin Activity: MmCpn Primary Screen (AID 488978).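 Further: 50 nM MmCpn enzyme hydrolysing 30 µM ATP at 37 °C.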 In a few lines:
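MmCpn (50 nM final) was preincubated with compound 5 min at RT, then 30 uM ATP (final) was added and the reaction ran 10 min at 37C. ADP produced was detected by Transcreener HTRF (ex 320 nm; em 590/665 nm).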

A short description of experiment [4]: Validation screen for small molecules that induce genotoxicity in human embryonic kidney (HEK293T) cells expressing luciferase-tagged ELG1 (AID 493106). The procedure, abridged:
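ELG1-luciferase reporter readout (ONE-Glo, 30 min, room temperature) after 16 hr compound treatment at 37 °C of HEK293T cells at 2,000 per well. Rising luminescence flags genotoxic stress.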

Experiment [5] in a line: qHTS for Inhibitors of Cell Surface uPA Generation: Validation Assay (AID 493164).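 Further: RAW 264.7 macrophage cells exposed to compound for 18 h.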 In a few lines: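 ATP-Lite luminescence read-out: ATP remains high when uPA activity-dependent LF translocation into the cytoplasm is blocked. RAW 264.7 cells, 18 h compound exposure at 37 C; 7-point titration, 2.45 nM to 38.3 uM final.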
The target of experiment [6] is Phosphoglycerate kinase, glycosomal (Trypanosoma brucei brucei) (UniProt P07378). In words: qHTS Validation Assay to Find Inhibitors of Phosphoglycerate Kinase (AID 504547). The procedure, abridged: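 Luminescence end-point (Kinase-Glo Plus, 10 min) after a 60 min room-temperature coupled reaction. GAPDH at 100nM final supplies 1,3-BPG to PGK. Buffer: 100mM TEA pH 7.6, 5mM MgCl2, 0.01% Tween-20. Wells lacking PGK served as controls.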
Chain of Phosphoglycerate kinase, glycosomal (Trypanosoma brucei brucei) (P07378 whole entry, looked up): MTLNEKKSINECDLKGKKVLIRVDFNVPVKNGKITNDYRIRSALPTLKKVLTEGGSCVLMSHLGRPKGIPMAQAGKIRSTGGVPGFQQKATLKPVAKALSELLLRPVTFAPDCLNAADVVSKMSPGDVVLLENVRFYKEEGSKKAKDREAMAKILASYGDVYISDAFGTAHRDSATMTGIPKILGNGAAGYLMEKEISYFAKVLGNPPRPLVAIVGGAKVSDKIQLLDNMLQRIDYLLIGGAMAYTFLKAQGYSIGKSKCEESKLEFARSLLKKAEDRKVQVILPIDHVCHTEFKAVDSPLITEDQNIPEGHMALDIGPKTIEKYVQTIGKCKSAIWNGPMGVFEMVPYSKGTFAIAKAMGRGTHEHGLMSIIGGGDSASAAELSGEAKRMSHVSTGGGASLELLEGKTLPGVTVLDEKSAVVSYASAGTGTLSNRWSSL

In experiment [7] the target is phosphoglycerate mutase (Leishmania major) (UniProt Q4Q090). Nature of the experiment: qHTS Validation Assay to Find Inhibitors of Phosphoglycerate Mutase (AID 504548).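 Further: end-point luminescence from Kinase-GloPlus after the PGAM reaction; series mostly up to about 58 µM.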 The settings on record: Potency: inhibition qHTS. In a few lines: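 Inhibition of L. major PGAM was assessed by Kinase-GloPlus luminescence following a 45-minute room-temperature reaction with enzyme at 1.25nM final.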
Chain of phosphoglycerate mutase (Leishmania major) (Q4Q090 1-553): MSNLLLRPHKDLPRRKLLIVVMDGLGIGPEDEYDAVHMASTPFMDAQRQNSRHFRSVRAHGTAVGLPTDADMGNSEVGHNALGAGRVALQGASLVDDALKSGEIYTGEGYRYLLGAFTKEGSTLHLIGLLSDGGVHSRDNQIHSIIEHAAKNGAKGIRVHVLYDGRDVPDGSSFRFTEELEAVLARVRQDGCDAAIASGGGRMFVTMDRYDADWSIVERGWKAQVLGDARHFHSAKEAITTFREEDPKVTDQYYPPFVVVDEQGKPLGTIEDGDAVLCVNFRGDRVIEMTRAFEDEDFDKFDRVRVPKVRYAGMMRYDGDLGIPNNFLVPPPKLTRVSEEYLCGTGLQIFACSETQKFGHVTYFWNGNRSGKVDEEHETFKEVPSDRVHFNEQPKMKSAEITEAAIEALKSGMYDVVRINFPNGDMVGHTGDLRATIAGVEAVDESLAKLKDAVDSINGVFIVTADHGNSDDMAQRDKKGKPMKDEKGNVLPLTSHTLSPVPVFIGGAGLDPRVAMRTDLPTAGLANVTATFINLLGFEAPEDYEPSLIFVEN

Experiment [8] is described as follows: qHTS for Inhibitors of ATXN expression: Validation of Cytotoxic Assay (AID 588349). The procedure, abridged: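 Cytotoxicity counter-screen: ATP-based luminescent viability (CellTiter Glo) after 72 hr exposure of HEK293 cells to a compound titration at 37 degrees C.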
Experiment [9] has as its target Transient receptor potential cation channel subfamily V member 1 (Homo sapiens) (UniProt Q8NER1). In words: HTS Assay for Compounds that Act as Enhancers of the Vanilloid Receptor 1 (AID 488979). The procedure, abridged:
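Calcium influx kinetics via Fluo-8 (480/520 nm) in TRPV1-expressing cells, 2000/well cultured overnight at 35.5C. Compound-alone read 3 min (agonist phase), followed by EC20 capsaicin challenge for 2 min (enhancer phase).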

Experiment [10] has as its target Thyrotropin receptor (Homo sapiens) (UniProt P16473). In words: qHTS Assay for Antagonists of the Thyroid Stimulating Hormone Receptor (AID 488980). Further: series mostly up to about 58 µM. In a few lines:
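HEK293 cells transfected with human TSHR, suspended in HEPES-buffered HBSS with 70 uM RO 20-1724, were treated with compounds plus TSH at EC80 (4 nM final). cAMP was measured by competitive HTRF (cryptate anti-cAMP antibody, cAMP-d2 acceptor).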

In experiment [11] the target is Thyrotropin-releasing hormone receptor (Homo sapiens) (UniProt P34981). In words: qHTS for Small Molecule Agonists and Allosteric Enhancers of Human TRH Receptor: Validation Screen for Agonists (AID 493127;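 active means calcium activation more than 3 SD above the typical response in the agonist read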;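 further: intracellular calcium rise by fluo-8 fluorescence before TRH EC20 addition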). To be noted: TRH receptor agonist cell assay; at 2 µM; stronger effect = higher value. In a few lines: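 Compound-evoked intracellular calcium release in fluo-8-loaded TRHR cells, read kinetically on FDSS (Ex 480/Em 530, 1 s/cycle) after 23 nL pintool transfer. Agonist phase preceded 10 nM TRH EC20 addition.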
Chain of Thyrotropin-releasing hormone receptor (Homo sapiens) (P34981 whole entry, looked up): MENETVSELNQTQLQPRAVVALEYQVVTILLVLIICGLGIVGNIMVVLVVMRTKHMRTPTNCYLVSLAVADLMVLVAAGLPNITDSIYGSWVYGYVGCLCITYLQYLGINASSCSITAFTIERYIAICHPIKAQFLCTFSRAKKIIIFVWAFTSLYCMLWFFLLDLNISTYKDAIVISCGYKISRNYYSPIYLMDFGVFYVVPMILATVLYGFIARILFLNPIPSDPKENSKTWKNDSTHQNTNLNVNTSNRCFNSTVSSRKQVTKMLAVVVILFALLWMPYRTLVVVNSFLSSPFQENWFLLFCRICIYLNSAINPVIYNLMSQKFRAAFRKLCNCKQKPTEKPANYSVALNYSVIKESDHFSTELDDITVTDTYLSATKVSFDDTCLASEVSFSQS

In experiment [12] the target is Galactokinase (Homo sapiens) (UniProt P51570). In words: qHTS Validation Assay for Inhibitors of Human Galactokinase (GALK) (AID 493189). In a few lines: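 GALK (5 nM) with 35 uM ATP and 100 uM galactose in HEPES pH8.0, MgCl2, NaCl, DTT, BSA; 1 h at room temperature. Residual ATP read by Kinase-Glo Plus luminescence after 10 min.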
Chain of Galactokinase (Homo sapiens) (P51570 whole entry, looked up): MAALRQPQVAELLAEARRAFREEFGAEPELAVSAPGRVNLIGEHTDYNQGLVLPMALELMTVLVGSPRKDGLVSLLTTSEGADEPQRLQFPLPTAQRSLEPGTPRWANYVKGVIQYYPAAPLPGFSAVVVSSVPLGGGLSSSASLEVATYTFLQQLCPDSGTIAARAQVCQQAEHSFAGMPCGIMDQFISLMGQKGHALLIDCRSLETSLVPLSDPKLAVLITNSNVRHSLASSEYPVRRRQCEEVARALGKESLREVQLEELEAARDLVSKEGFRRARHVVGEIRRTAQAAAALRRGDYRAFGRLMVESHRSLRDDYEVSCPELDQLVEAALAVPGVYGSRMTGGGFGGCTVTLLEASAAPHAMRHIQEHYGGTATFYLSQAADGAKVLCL
The nature of experiment [13]: Validation screen for small molecules that induce DNA re-replication in SW480 colon adenocarcinoma cells (AID 504364). In a few lines: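 Image-based DNA content read-out: Hoechst stain 40 min, total nuclear fluorescence intensity (ex 405 nm, em 500-530 nm) after 48 h compound exposure of 250 SW480 cells/well at 37 C, 5% CO2, versus DMSO vehicle.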
Experiment [14] in a line: Nrf2 qHTS screen for inhibitors: Validation (AID 493153; active means well fitted inhibition curve with a large enough effect in the main read-out, with a control signal flat, not every such curve was filed as active). The settings on record: Potency: luciferase luminescence; viability change: measured here: cytotoxicity max response. In a few lines:
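Concentration-response on A549 ARE_Fluc reporter cells exposed 18-24 h at 37 C, 5% CO2. Cytotoxicity read first by CellTiter-Fluor fluorescence (Ex 405/Em 525), then Nrf2 inhibition by BugLite luminescence after 15 min.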

The target in experiment [15] is Peptidyl-prolyl cis-trans isomerase NIMA-interacting 1 (Homo sapiens) (UniProt Q13526). In words: qHTS Validation Assay to Find Inhibitors of Pin1 (AID 504536; active means well fitted inhibition curve with a large enough effect in the polarisation, with a control signal flat, not every such curve was filed as active; the % refers to the polarisation). In a few lines: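 Fluorescence polarization competition: compounds (titration) displace HiFluor-488-labeled Pin1-1b peptide from Pin1 (0.3 uM final) in pH 7.5 HEPES buffer with DTT, 10 min at room temperature; %Activity normalized to no-enzyme wells, curves fitted.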
Chain of Peptidyl-prolyl cis-trans isomerase NIMA-interacting 1 (Homo sapiens) (Q13526 whole entry, looked up): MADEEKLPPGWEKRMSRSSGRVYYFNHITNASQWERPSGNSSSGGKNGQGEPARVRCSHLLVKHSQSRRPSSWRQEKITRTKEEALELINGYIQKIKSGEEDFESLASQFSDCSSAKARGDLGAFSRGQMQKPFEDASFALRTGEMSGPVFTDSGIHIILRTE

Chain of Transient receptor potential cation channel subfamily V member 1 (Homo sapiens) (Q8NER1 whole entry, looked up): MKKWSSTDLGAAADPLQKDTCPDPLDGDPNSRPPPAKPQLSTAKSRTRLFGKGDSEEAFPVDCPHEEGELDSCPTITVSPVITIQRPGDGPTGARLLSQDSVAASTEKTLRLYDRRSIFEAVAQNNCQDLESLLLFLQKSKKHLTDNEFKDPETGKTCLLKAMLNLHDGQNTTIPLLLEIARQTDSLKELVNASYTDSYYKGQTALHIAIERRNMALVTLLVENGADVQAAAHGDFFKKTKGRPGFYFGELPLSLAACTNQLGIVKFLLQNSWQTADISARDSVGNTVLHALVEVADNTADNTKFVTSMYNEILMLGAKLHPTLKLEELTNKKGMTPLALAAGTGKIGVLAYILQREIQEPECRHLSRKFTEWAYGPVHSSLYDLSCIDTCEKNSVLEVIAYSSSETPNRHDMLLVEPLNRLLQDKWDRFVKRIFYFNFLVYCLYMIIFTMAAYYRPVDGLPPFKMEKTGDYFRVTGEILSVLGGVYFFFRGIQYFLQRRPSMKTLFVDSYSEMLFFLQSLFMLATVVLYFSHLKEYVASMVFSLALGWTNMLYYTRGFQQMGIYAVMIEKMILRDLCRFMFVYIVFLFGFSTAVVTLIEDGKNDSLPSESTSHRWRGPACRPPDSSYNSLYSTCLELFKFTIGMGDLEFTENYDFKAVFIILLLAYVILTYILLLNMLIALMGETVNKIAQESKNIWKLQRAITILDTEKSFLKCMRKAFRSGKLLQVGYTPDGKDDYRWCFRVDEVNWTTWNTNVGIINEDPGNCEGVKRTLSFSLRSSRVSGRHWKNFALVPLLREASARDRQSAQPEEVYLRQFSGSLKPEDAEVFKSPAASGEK
Chain of Methanococcus maripaludis chaperonin (MmCpn) (Q6LX38 1-543): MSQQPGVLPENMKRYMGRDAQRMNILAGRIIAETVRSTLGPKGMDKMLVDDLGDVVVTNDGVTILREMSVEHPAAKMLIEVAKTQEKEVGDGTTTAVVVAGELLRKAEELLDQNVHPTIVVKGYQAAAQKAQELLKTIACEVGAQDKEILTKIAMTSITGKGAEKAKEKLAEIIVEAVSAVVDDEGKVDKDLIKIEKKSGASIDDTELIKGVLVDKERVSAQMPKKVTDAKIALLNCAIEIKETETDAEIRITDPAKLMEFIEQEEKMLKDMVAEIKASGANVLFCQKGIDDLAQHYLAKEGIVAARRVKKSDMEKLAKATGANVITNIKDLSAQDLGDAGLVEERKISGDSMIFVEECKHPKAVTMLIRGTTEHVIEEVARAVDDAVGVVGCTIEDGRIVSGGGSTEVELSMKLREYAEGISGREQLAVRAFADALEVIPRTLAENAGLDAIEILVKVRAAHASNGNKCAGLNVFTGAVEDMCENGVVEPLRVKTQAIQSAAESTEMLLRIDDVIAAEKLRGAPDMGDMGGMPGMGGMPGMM

With `COc1ccc(-c2cc(=S)ss2)cc1`, the molecule was classed as inactive in experiment [1].

For `O=C(O)Cc1ccc(-c2ccccc2)cc1`, in experiment [1], the outcome was inactive. Further, in experiment [2], the Potency entry was “inactive”.

For `C#C[C@]1(O)CC[C@H]2[C@@H]3CCC4=Cc5oncc5CC4(C)[C@H]3CCC21C` (some centres not stated), the molecule was called inactive in experiment [3] and in [5]. For the same molecule, the Potency result in experiment [4], in experiment [6], in [7] and in experiment [8] was “inactive” in each case.

As for `CC1(C)S[C@@H]2[C@H](NC(=O)[C@H](NC(=O)N3CCN(S(C)(=O)=O)C3=O)c3ccccc3)C(=O)N2[C@H]1C(=O)O`, the result in experiment [1] was inactive. Also, in experiment [2], the Potency result is “inactive”.

For the molecule `C=C/C(C)=C/[C@@]1(C)SC(=O)C(C)=C1O`, the outcome in [9] and in [10] was inactive. Besides, the activation in [11] was 0.875% (inactive). For the same molecule, the Potency entry in experiment [12] and in experiment [13] was “inactive” each time.

Turning to `O=c1[nH]c2ccccc2n1CCCN1CCN(C(c2ccccc2)c2ccccc2)CC1`, the outcome in experiment [9], in [10] and in [1] was inactive. The Potency entry in [12] and in experiment [13] was “inactive” each time.

Take `O=C(O)[C@H](O)[C@@H](O)[C@H](O)[C@H](O)CO`: the molecule was called inactive in experiment [1]. Moreover, the Potency result in experiment [2] is “inactive”.

As to `Cc1nc2ccccc2n1Cc1ccc(Cl)cc1`, the molecule was called inactive in experiment [1]. Further, the Potency result in [2] was “inactive”.

In the case of `c1ccc2sc(SN3CCOCC3)nc2c1`, the molecule was classed as inactive in [1]. In experiment [2], the Potency result was “inactive”.

Take `Nc1ncnc2c1ncn2[C@@H]1O[C@H](COP(=O)(O)OP(=O)(O)OP(=O)(O)OP(=O)(O)OC[C@@H]2O[C@H](n3cnc4c(N)ncnc43)[C@@H](O)[C@H]2O)[C@@H](O)[C@H]1O`: the outcome in [3] and in experiment [5] was inactive. Moreover, the Potency result in [4], in experiment [14], in experiment [15], in experiment [6], in experiment [7] and in experiment [2] was “inactive” in each case. The Potency entry in experiment [8] is “inactive”. Moreover, the viability change in experiment [14] was found to be 2.98%.

As for `CCCCCCCCCCCCCCCC(=O)OC(C)C`, the call in [1] was inactive. In addition, the Potency result in experiment [2] is “inactive”.

In the case of `CN1[C@@H]2CC[C@H]1CC(OC(c1ccccc1)c1ccccc1)C2` (some centres not stated), in experiment [1], the molecule was classed as inactive. The Potency entry in experiment [2] was “inactive”.

Consider `CCOC(=O)c1ccccc1O`, for which the outcome in experiment [1] was inactive. For the same molecule, the Potency entry in experiment [2] is “inactive”.

`COC(=O)C1=C(C)NC(C)=C(C(=O)OCC(C)C)C1c1ccccc1[N+](=O)[O-]` (configuration not stated): the molecule was classed as inactive in experiment [1].

`Nc1ccn([C@@H]2O[C@H](CO)[C@@H](O)[C@@H]2O)c(=O)n1`: the result in [9] was inactive. Further, the activation in experiment [11] is -0.125% (inactive). The Potency entry in experiment [13] is “inactive”.
